Screens (PubChem BioAssay)
JMJD2A Tudor = blocks the human JMJD2A Tudor domain. O75164. AlphaScreen JMJD2A-Tudor / H3K4me3 peptide binding. Potency, µM (doses to about 114 µM), inactives show top-dose activity change, negative = inhibition, actives largely listed as inhibitors. actives 4.4% (n = 390,000). AID 504339; note: potency is the fitted concentration of half-maximal effect; % is set by controls: 0 for no effect and ±100 for the full control effect; nearly all actives have a fitted effect of over 50% in size
G9a block = inhibitors of human histone lysine methyltransferase G9a; G9a H3K9 monomethylation, AlphaScreen, 2 h; actives 8.8% (n = 350,000); AID 504332; Q96KQ7; Potency, µM (highest dose often 102 µM), for inactives: at the highest dose activity, negative = inhibition, most hits filed as inhibitors; note: potency is the fitted concentration of half-maximal effect; % is set by controls: 0 for no effect and ±100 for the full control effect; nearly all actives have a fitted effect of over 75% in size
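Compounds were preincubated with 20 nM G9a for 15 min, after which biotinylated H3K9 peptide (500 nM) and SAM (20 uM) started a 2 h room-temperature reaction. Monomethylated product was quantified by antibody-based AlphaScreen chemiluminescence.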
CtBP-E1A inh = blocks the CtBP interaction with E1A; AID 651724; activity change, % (test concentration not listed); AlphaScreen GST-E1A/His-CtBP binding, 1536-well; stronger effect = lower value; actives 0.49% (n = 340,000); in the data active = activity change below about -65%; inconclusive = mostly about -30% to -63%; note: % is set by controls: 0 for no effect and ±100 for the full control effect
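Steps: dispense buffer (Tris pH 8.0, NaCl 300 mM, TCEP 1 mM, BSA, Tween 20); add 5X protein mix (GST-E1A, His-CtBP, 125 nM each); pin 23 nL compound; 2 h at 37 °C, dark; add 5X beads (50 ug/mL); 1 h; read.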
BAZ2B block = blocks human BAZ2B | Q9UIF8 | AlphaScreen BAZ2B-H3K14Ac peptide displacement | Potency, µM (doses to about 114 µM), without a hit: at the top dose activity change, negative = inhibition, actives largely listed as inhibitors | actives 4.4% (n = 360,000) | AID 504333; note: potency is the fitted concentration of half-maximal effect; % is set by controls: 0 for no effect and ±100 for the full control effect; nearly all actives have a fitted effect of over 60% in size
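In this displacement format the biotinylated H3(5-23) peptide acetylated at Lys14 serves as ligand at 50 nM, with BAZ2B at 50 nM in PBS pH 7.4 containing 0.01% Tween-20. Donor and acceptor beads are 10 ug/mL final.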
HP1b chromo inh = inhibitors of HP1-beta chromodomain binding to methylated histone tails | AlphaScreen HP1-beta / biotin-H3K9me3 peptide binding | Potency, µM (titrated, usually from 114 µM), inactives show at the top dose activity change, negative = inhibition, most hits filed as inhibitors | actives 0.56% (n = 390,000) | AID 540317; note: potency is the fitted concentration of half-maximal effect; nearly all actives have a fitted effect of over 70% in size
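Compound inhibition of the preformed complex between 50 nM HP1-beta and 50 nM biotinylated H3K9me3 peptide was read by AlphaScreen. Buffer was PBS pH 7.4 with 0.01% Tween-20. Incubations ran 30 min at room temperature, with 10 ug/mL donor/acceptor beads.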
Six1-Eya2 inh = Six1/Eya2 interaction inhibition; activity change, % (test concentration not listed); Q15475+O00167; AID 651725; actives 0.56% (n = 360,000); AlphaScreen GST-Six1/His-Eya2 binding, biochemical; stronger effect = lower value; in the data active = activity change below about -65%; inconclusive = mostly about -30% to -63%; note: % is set by controls: 0 for no effect and ±100 for the full control effect
Target sequence (O00167 whole entry, looked up): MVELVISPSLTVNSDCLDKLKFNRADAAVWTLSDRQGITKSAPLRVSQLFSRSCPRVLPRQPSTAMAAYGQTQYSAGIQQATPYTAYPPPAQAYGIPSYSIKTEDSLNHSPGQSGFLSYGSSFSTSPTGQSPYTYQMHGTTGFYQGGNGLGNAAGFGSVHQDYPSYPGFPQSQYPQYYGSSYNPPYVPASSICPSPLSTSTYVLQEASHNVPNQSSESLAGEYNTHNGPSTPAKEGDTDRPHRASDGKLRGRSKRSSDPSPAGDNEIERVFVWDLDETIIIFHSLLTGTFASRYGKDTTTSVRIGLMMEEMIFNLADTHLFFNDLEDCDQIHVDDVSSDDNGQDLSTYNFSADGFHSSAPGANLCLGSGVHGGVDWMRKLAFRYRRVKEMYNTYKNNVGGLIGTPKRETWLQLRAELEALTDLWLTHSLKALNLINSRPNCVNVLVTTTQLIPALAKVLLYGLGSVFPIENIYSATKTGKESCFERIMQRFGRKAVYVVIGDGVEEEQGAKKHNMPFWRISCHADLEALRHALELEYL
Target sequence (Q15475 whole entry, looked up): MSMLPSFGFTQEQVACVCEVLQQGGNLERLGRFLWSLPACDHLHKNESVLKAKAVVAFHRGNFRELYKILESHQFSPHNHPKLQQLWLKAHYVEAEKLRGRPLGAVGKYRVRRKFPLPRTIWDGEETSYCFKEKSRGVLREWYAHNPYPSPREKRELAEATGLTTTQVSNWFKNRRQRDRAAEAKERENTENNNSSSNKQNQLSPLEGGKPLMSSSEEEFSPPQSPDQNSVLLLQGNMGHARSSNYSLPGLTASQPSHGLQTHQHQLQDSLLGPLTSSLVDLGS
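Homogeneous AlphaScreen proximity assay pairing GST-Six1 with His-tagged Eya2 (added as 5X mix: 250 nM and 500 nM) in 50 mM Tris pH 8.0, 300 mM NaCl, 1 mM TCEP. Glutathione donor and nickel acceptor beads; 1 h, 37 °C, dark.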
An asterisk follows results filed as active; ? = inconclusive; . = no result given; ! = not confirmed by another sample; [ ] = another dose, or the depositor's remark. An excerpt weighted towards active compounds, which were near 10% of everything screened. Unless noted, calls come from the whole dose curve; as a rule, active = well fitted inhibition curve with a large enough effect; inconclusive = small, poorly fitted or top-dose-only effect; inactive = no such curve, though single readings can be large or run the other way.

SMILES	JMJD2A Tudor	G9a block	CtBP-E1A inh	BAZ2B block	HP1b chromo inh	Six1-Eya2 inh
CCC(C)NC(=O)c1cccc(NC(=O)c2nsc3ccccc23)c1 (stereo not drawn)	-2%	-41%[59 µM]	.	-33%	30%[57 µM]	.
COc1ccc(C(=O)Nc2nnc(C3=COCCO3)o2)cc1OC	50µM*	43%	2	16µM*	53%	-18
C=CCc1ccccc1OCC(O)CN1CCOCC1 (stereo not drawn)	-15%	.	24	.	45%	29
COC(=O)C(NC(=O)CCc1c(C)nc2c(-c3ccccc3)c(C)nn2c1C)C(C)C (stereo not drawn)	-3%	-24%[59 µM]	.	3%	32%	.
Cc1ccc(NC(=O)c2cnc(SCC(=O)N3CCCc4ccccc43)n(C)c2=O)cc1	-6%	-7%[59 µM]	.	-13%	29%	.
CCN1CCN(c2ccc(S(=O)(=O)N3CCCCC3)cc2NC(=O)c2cccc(C)c2[N+](=O)[O-])CC1	-34%	50µM*	-18	-35%	-2%	-3
Cc1ccc(NC(=O)N2CCN(Cc3nc4ccc(C)cc4o3)CC2)cc1	-16%	5%[59 µM]	.	?	30%	.
COc1ccc(NC(=O)C(C)N2Cc3ccccc3C2=O)cc1OC (stereo not drawn)	-11%	1%[59 µM]	.	2%	6%	.
CCOc1ccc(OCC)c(S(=O)(=O)NNC(=O)c2c(C)nc3ccccn23)c1	?	?	-15	0%	27%	-2
Cc1nc(SCC(=O)Nc2sccc2C(N)=O)c2c(C)c(C)sc2n1	.	.	-7	.	.	-13
N/C(=N\OC(=O)c1ccccc1Cl)c1ccccn1	-15%	71µM*	6	0%	10%	5
O=C(NCc1ccc2c(c1)CCN2C(=O)c1ccccc1)c1cc2ccccc2[nH]1	-17%	-24%[59 µM]	.	?	27%	.
Nc1ccc(S(=O)(=O)Nc2nccc(/C=C/c3ccc(Cl)cc3)n2)cc1	-8%	14%	-76*	-15%	-7%	?
O=C(c1ccccc1)N1CCN(C2CCCCC2)CC1	7.1µM*	7.9µM*	3	?	?	-3
Cc1cc(C(=O)CSc2nnc(N)s2)c(C)n1Cc1ccco1	-6%	40µM*	1	-38%	9%	8
c1ccc(-n2cnc3cc(NCc4ccncc4)ccc32)cc1	56µM*	?	-10	?	11%	-9
COc1cccc2c1Oc1ncccc1N(C(=O)CCC(=O)NCc1ccc(OC(C)C)cc1)C2	-18%	-3%[59 µM]	.	5%[57.1 µM]	-3%	.
O=C(CN1CCN(c2ccccc2F)CC1)c1ccc(O)c(O)c1	-20%	32µM*	0	-16%	62%	15
Cc1cc(C)c(NC(=S)NC(CO)(CO)CO)c(C)c1	89µM*	10µM*	1	2%	16%	8
NC(=O)CSc1nnc(-c2cc3ccccc3o2)n1Cc1ccccc1	1%	?	5	-2%	45%	0
CCOCCCn1c(=NC(=O)c2cccnc2)c(C(=O)OCC)cc2c(=O)n3ccccc3nc21	50µM*!	2%[59 µM]	-6	-27%	10%	-7
CC(C)c1cc(C(=O)NCc2ccc(F)cc2)no1	12%	0%[59 µM]	.	-2%	42%	.
COc1ccc(Cn2c(-c3ccc(OC)cc3)n[nH]c2=S)cc1	?	2.8µM*	-4	-24%	5%[57 µM]	-4
C/C(=N\Nc1nnc2c3ccccc3n(C)c2n1)c1ccc(C)o1	?	11%[59 µM]	1	-15%	8%	-29
CCOc1ccccc1C1C(C(=O)OC)=C(N)OC2=C1C(=O)CCC2 (stereo not drawn)	-19%	12%[59 µM]	3	-3%	19%	0
SMILES	JMJD2A Tudor	G9a block	CtBP-E1A inh	BAZ2B block	HP1b chromo inh	Six1-Eya2 inh
CNC(=O)C1CCC(Cn2c(=O)c3sccc3n(CC(=O)Nc3cc(C)cc(C)c3)c2=O)CC1 (stereo not drawn)	-6%	-4%[59 µM]	.	-2%	33%	.
Cc1cc(F)ccc1NC(=O)CCSc1nc(-c2ccco2)cc(C(F)(F)F)n1	1%	-4%[59 µM]	.	-1%	43%	.
Cc1cccc(C)c1NC(=O)CN(Cc1ccc(Br)cc1)S(=O)(=O)c1ccccc1	-5%	-23%[59 µM]	.	3%	35%	.
C/C(=N\Nc1ccc(Cl)c(C(=O)O)c1)c1ccc[nH]1	?	25µM*	6	?	11%	-23
CCN(CCCNC(=O)CN1C(=O)COc2ccccc21)c1cccc(C)c1	?	22µM*	-9	?	-24%	-9
CC1=C(C(=O)O)N2C(=O)C(NC(=O)c3c(F)cccc3F)C2SC1 (stereo not drawn)	-3%	45µM*	1	?	47%	7
C/C=C/Cn1c(Br)nc2c1c(=O)[nH]c(=O)n2C	-11%	-9%[59 µM]	5	-2%	47%	-1
O=c1[nH]c(=S)[nH]nc1Cc1ccc(Cl)c(Cl)c1	-9%	50µM*	-9	16%	31%	3
CC(=O)CCC(=O)O	.	32%[59 µM]	.	.	.	.
CCn1c2c(c(=O)n3ncc(C(=O)N4CCN(c5ccc(C(C)=O)cc5)CC4)c13)CN(Cc1ccc(OC)cc1)CC2	-34%	2%[59 µM]	.	-25%	36%[57 µM]	.
CC1(C)CC(N2CCN(c3ccccc3)CC2)=CC(=[N+]2CCCC2)C1	?	45µM*	55	5%	38%	23
Cc1cccc(Oc2nc3c(c(=O)n(C)c(=O)n3C)n2Cc2ccccc2)c1C	8%	0%[59 µM]	.	-4%	37%	.
CN(CC(=O)Nc1ccc(N2CCOCC2)cc1)C(=O)Cc1ccccc1	-2%	-4%[12.7 µM]	0	5%	19%	0
CC(C)OC(=O)CNc1n[nH]c(=S)[nH]c1=O	79µM*	25µM*	-8	-21%	6%	13
C=CCn1c(C(C)NC(=O)c2cccs2)n[nH]c1=S (stereo not drawn)	18µM*	16µM*	0	0%	2%	3
CCCCCCCCS(=O)CCC(=O)O (stereo not drawn)	1%	22µM*	3	-9%	39%	-1
Cc1ccc(NC(=O)CN(C)CC(=O)Nc2cccc(F)c2)cc1S(=O)(=O)N1CCCCCC1	18µM*	5.6µM*	2	50µM*	?	2
C[C@H](NC(=O)c1nc[nH]c1C(=O)N1CCNCC1)C(=O)OC(C)(C)C	35µM*	?	3	50µM*	16%	1
Cc1ccc(N(C(=O)CCCC(=O)Nc2ccccn2)C(C(=O)NC2CCCC2)c2ccc(O)cc2)cc1C (stereo not drawn)	-21%	8.9µM*	1	3%	-6%	3
C=CCc1cc(Cl)ccc1OCCOCCNC(C)(C)C	14µM*	25µM*	.	50µM*	-30%	0
